Measured values published in PubChem BioAssay (Tox21).
Results filed as inconclusive are left out. Active and inactive are the calls of the source. Unless noted, calls follow the shape of the dose curve; as a rule, active = well fitted curve in the direction sought with a large enough effect in the repeat runs; inconclusive = weak or mixed curves; inactive = no such curve, though single readings can be large; an effect the other way counts as inactive or inconclusive. Positions of bridges follow the written chain, without caps; N, C: chain ends. Residues, ends and D or L forms follow the SMILES beside them.

Experiments:
[1] = qHTS assay to identify aromatase inhibitors - cell viability counter screen (AID 743084);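 also: cells stimulated with testosterone during compound exposure; nearly all actives have a fitted effect of over 55% in size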
[2] = target: Aryl hydrocarbon receptor (Homo sapiens) (UniProt P35869); assay: qHTS assay to identify small molecule that activate the aryl hydrocarbon receptor (AhR) signaling pathway (AID 743085);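 also: HG2L7.5c1 human HepG2 liver cells with stably integrated DRE-driven firefly reporter; series mostly up to about 70 µM; nearly all actives have a fitted effect of over 15% in size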
Sequence of Aryl hydrocarbon receptor (Homo sapiens) (P35869 whole entry, looked up): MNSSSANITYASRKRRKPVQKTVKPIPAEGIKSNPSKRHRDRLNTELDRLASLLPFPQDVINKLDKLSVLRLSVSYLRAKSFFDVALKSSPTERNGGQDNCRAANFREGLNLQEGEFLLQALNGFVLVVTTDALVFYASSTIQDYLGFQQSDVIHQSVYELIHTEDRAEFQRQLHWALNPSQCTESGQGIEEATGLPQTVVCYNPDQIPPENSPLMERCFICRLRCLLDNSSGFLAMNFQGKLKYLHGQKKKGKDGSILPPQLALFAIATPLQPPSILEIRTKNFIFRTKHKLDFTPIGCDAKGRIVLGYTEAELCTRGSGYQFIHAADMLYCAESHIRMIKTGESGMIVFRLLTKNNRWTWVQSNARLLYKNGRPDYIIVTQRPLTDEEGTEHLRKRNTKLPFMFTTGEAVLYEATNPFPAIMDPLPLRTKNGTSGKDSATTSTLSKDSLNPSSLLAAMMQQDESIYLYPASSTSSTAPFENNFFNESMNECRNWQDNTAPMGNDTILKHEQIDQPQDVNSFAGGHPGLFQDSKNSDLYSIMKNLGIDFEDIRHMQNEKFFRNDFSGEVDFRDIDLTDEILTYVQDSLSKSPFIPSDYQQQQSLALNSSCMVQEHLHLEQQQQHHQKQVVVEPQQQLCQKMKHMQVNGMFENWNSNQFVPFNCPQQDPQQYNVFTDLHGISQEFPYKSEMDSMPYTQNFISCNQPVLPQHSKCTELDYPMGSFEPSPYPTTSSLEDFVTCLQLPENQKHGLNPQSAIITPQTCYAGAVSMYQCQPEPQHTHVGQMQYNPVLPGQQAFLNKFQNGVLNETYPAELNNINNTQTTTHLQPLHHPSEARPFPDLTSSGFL
Outline: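 Cell line HG2L7.5c1 (human hepatoma, 20× DRE-luc). Plated, 5 h 37C, compound/DMSO added, 24 h 37C. CellTiter-Fluor 30 min 37C → fluorescence; then ONE-Glo 30 min RT → luminescence.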

[3] = qHTS assay to identify small molecule that activate the aryl hydrocarbon receptor (AhR) signaling pathway - cell viability counter screen (AID 743086);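 also: HepG2 liver cells carrying the AhR DRE luciferase reporter; series mostly up to about 70 µM; nearly all actives have a fitted effect of over 45% in size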
Outline: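 HepG2-AhR-luc (HG2L7.5c1) cells, 4000/well, treated 24 h at 37 C with compound; viability measured as CellTiter-Fluor fluorescence after 30 min in the same wells as the luciferase read.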

[4] = target: Peroxisome proliferator-activated receptor gamma (Homo sapiens) (UniProt P37231); assay: qHTS assay to identify small molecule agonists of the peroxisome proliferator-activated receptor gamma (PPARg) signaling pathway (AID 743094; active = well fitted activation curve with a large enough effect in the signal ratio in the repeat runs, not every such curve was filed as active; the % refers to the signal ratio)
Sequence of Peroxisome proliferator-activated receptor gamma (Homo sapiens) (P37231 whole entry, looked up): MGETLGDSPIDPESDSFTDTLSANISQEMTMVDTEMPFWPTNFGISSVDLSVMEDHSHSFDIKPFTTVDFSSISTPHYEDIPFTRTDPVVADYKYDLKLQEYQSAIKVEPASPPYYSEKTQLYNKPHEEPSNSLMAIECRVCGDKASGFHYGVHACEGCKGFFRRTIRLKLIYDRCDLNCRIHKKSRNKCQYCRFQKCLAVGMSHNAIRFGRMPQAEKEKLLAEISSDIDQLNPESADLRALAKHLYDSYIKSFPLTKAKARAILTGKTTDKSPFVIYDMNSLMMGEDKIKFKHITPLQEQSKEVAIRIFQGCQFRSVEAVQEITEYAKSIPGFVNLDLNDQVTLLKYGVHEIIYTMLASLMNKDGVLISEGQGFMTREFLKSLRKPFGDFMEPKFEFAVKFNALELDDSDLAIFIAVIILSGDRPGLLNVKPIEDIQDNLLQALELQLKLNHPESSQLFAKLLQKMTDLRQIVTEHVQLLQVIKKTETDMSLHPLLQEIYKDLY
Outline: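 Following 5 h plating at 37C, PPARg-bla HEK293H cells receive compound or DMSO for 17 h; fluorescence intensity is recorded after LiveBLAzer B/G loading for 1 h at room temperature.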

[5] = qHTS assay to identify small molecule phospholipidosis (PLD) inducers (AID 1259344; active = well fitted curve in the direction sought with a large enough effect; an effect the other way counts as inactive or inconclusive)
Outline: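 HepG2 cells, 900/well, treated with compound plus LipidTOX Red for 24 h at 37 C; amiodarone positive and DMSO negative controls. Fixed with paraformaldehyde/Hoechst, then high-content imaging scored LipidTOX pit count and integrated intensity per well and per cell.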
% is scaled to controls: 0 for no effect and ±100 for the full control effect.

COC1=C(C(=O)O)N2C(=O)[C@@H](NC(=O)[C@H](N)C3=CCC=CC3)[C@H]2SC1
inactive: Potency [1] | Potency [2] | Potency [3] | Potency [4] | Potency [5]

NCCCC[C@H](NC(=O)[C@@H]1CCCN1C(=O)[C@@H]1CSSC[C@H](NC(=O)CNC(=O)CNC(=O)CN)C(=O)N[C@@H](Cc2ccc(O)cc2)C(=O)N[C@@H](Cc2ccccc2)C(=O)N[C@@H](CCC(N)=O)C(=O)N[C@@H](CC(N)=O)C(=O)N1)C(=O)NCC(N)=O (H-GGGCYFQNCPKG-NH2; disulfide 4-9)
inactive: Potency [1] | Potency [2] | Potency [3] | Potency [4] | Potency [5]

CCOC(=O)CCC(=O)O[C@H]1[C@H](O[C@@H]2[C@@H](C)[C@H](O[C@H]3C[C@@](C)(OC)[C@@H](O)[C@H](C)O3)[C@@H](C)C(=O)O[C@H](CC)[C@@](C)(O)[C@H](O)[C@@H](C)C(=O)[C@H](C)C[C@@]2(C)O)O[C@H](C)C[C@@H]1N(C)C
inactive: Potency [1] | Potency [2] | Potency [3] | Potency [4] | Potency [5]

CC1(C)S[C@@H]2[C@H](NC(=O)Cc3ccccc3)C(=O)N2[C@H]1C(=O)O
inactive: Potency [1] | Potency [2] | Potency [3] | Potency [4] | Potency [5]

NC[C@@H]1O[C@H](O[C@H]2[C@@H](O)[C@H](O[C@@H]3[C@@H](O)[C@H](N)C[C@H](N)[C@H]3O[C@H]3O[C@H](CO)[C@@H](O)[C@H](O)[C@H]3N)O[C@@H]2CO)[C@H](N)[C@@H](O)[C@@H]1O
inactive: Potency [1] | Potency [2] | Potency [3] | Potency [4] | Potency [5]

O=C(O)[C@@H](O)[C@H](O)[C@H](O)[C@@H](O)C(=O)O (tested in a mixture with another compound)
inactive: Potency [1] | Potency [2] | Potency [3] | Potency [4] | Potency [5]

CO[C@H]1C[C@H](O[C@H]2[C@H](C)[C@@H](O[C@@H]3O[C@H](C)C[C@H](N(C)C)[C@H]3OC(C)=O)[C@@H](C)C[C@]3(CO3)C(=O)[C@H](C)[C@@H](OC(C)=O)[C@@H](C)[C@@H](C)OC(=O)[C@@H]2C)O[C@@H](C)[C@@H]1OC(C)=O
inactive: Potency [1] | Potency [2] | Potency [3] | Potency [4] | Potency [5]

Nc1ccn(C[C@@H](CO)OCP(=O)(O)O)c(=O)n1
inactive: Potency [1] | Potency [2] | Potency [3] | Potency [4] | PLD induction [5] -2.23% [at 7.66 µM]

C[N+](C)(CCCCCC[N+](C)(C)C1c2ccccc2-c2ccccc21)C1c2ccccc2-c2ccccc21
inactive: Potency [1] | Potency [2] | Potency [3] | Potency [4] | Potency [5]

CCC(c1ccccc1)c1noc(CCN(CC)CC)n1 (configuration not stated)
inactive: Potency [1] | Potency [2] | Potency [3] | Potency [4] | Potency [5]

CCCCCCCCCCCCCCCCCC(=O)OCCO
inactive: Potency [1] | Potency [2] | Potency [3] | Potency [4] | Potency [5]

CCCCCCCCCCCCCCCC(=O)O[C@@H]1[C@@H](O)[C@@H](O)[C@@H]([C@H](NC(=O)[C@@H]2C[C@@H](CCC)CN2C)[C@H](C)Cl)O[C@@H]1SC
inactive: Potency [1] | Potency [2] | Potency [3] | Potency [4] | Potency [5]

CN(CCO)CC(O)Cn1cnc2c1c(=O)n(C)c(=O)n2C (configuration not stated) (tested in a mixture with another compound)
inactive: Potency [1] | Potency [2] | Potency [3] | Potency [4] | Potency [5]

CN1CCc2c(c3ccccc3n2Cc2ccccc2)C1
inactive: Potency [1] | Potency [2] | Potency [3] | Potency [4] | Potency [5]

C/C(=C(\CCOC(=O)c1ccccc1)SS/C(CCOC(=O)c1ccccc1)=C(/C)N(C=O)Cc1cnc(C)nc1N)N(C=O)Cc1cnc(C)nc1N
inactive: Potency [1] | Potency [2] | Potency [3] | Potency [4] | Potency [5]

Cc1onc(-c2ccccc2)c1C(=O)N[C@@H]1C(=O)N2[C@@H]1SC(C)(C)[C@@H]2C(=O)O
inactive: Potency [1] | Potency [2] | Potency [3] | Potency [4] | PLD induction [5] -3.09% [at 7.66 µM]

Cc1cc(-n2c(=O)[nH]c(=O)n(C)c2=O)ccc1Oc1ccc(S(=O)(=O)C(F)(F)F)cc1
inactive: Potency [1] | Potency [2] | Potency [3] | Potency [5]

CCCCCCCCCCCCCCCCCCOP(=O)([O-])OC1CC[N+](C)(C)CC1
inactive: Potency [1] | Potency [2] | Potency [3] | Potency [4] | Potency [5]

C[N+]1(C)CCN(CC(O)(c2ccccc2)C2CCCCC2)CC1 (configuration not stated)
inactive: Potency [1] | Potency [2] | Potency [3] | Potency [5]

CCC(CN)CC(C)CCNCC(O)CNCC(C)CC(CC)CN (configuration not stated)
inactive: Potency [1] | Potency [2] | Potency [3] | Potency [4] | PLD induction [5] -0.745% [at 7.66 µM]

CC1(C)S[C@@H]2[C@H](NC(=O)[C@H](N)c3ccccc3)C(=O)N2[C@H]1C(=O)OCOC(=O)[C@@H]1N2C(=O)C[C@H]2S(=O)(=O)C1(C)C
inactive: Potency [1] | Potency [2] | Potency [3] | Potency [5]

NCCCC[C@H](NC(=O)[C@@H]1CCCN1C(=O)[C@@H]1CSSC[C@H](N)C(=O)N[C@@H](Cc2ccccc2)C(=O)N[C@@H](Cc2ccccc2)C(=O)N[C@@H](CCC(N)=O)C(=O)N[C@@H](CC(N)=O)C(=O)N1)C(=O)NCC(N)=O
inactive: Potency [1] | Potency [2] | Potency [3] | Potency [4] | Potency [5]
